# High-throughput results from PubChem.
# PLCg1 inh: PLC-gamma1 enzyme inhibitors, primary screen, biochemical, fluorescence, purified enzyme; 1-phosphatidylinositol 4,5-bisphosphate phosphodiesterase gamma-1 (Homo sapiens), P19174; fluorogenic substrate; inhibition, % at 12.2 µM; 0.84% of 370,000 active; in the data active = inhibition above about 9.5%
# LEDGF integ inh: blockers of LEDGF/p75-dependent integrase strand transfer – biochemical, TR-FRET, high throughput, primary screen; AID 743269, 2014; inhibition, % at 3.7 µM; HIV-1 integrase (with human LEDGF/p75); 0.64% of 370,000 active; TR-FRET IN-LEDGF/p75 DNA integration, Eu/Cy5;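 active = inhibition above the screen-wide mean plus 3 SD, cut at about 13% in these data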;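 note: signal is the Cy5 over europium emission ratio at 671 and 618 nm; 0% = plate median of compound wells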
# MBD2 inh: inhibitors of MBD2 binding to methylated DNA, primary screen, biochemical, TR-FRET, DNA-binding domain, human; Methyl-CpG-binding domain protein 2 (Homo sapiens), Q9UBB5; MBD2 binding to methylated oligonucleotide; inhibition, % at 4.4 µM; 0.31% of 370,000 active; in the data active = inhibition above about 13%
# Target sequence (Q9UBB5 whole entry, looked up, the tested form may be a part): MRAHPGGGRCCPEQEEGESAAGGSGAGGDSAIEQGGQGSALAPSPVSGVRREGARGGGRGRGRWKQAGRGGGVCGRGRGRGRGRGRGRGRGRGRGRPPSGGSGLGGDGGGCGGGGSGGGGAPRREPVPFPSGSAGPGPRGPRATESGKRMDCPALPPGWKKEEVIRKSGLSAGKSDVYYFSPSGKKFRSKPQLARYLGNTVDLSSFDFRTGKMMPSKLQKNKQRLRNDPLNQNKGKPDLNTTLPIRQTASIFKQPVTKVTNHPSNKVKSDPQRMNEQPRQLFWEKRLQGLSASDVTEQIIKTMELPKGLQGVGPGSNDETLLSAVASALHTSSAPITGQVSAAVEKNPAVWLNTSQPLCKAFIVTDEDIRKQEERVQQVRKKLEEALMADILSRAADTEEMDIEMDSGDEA
# UHRF1 binding: UHRF1 methylated DNA binding inhibitors, primary screen, counter-screen for MBD2 inhibitor project, biochemical, TR-FRET, human UHRF1, single concentration; E3 ubiquitin-protein ligase UHRF1 (Homo sapiens), Q96T88; UHRF1 binding to methylated oligo; inhibition, % at 4.4 µM; 0.75% of 370,000 active; AID 687016, 2013; in the data active = inhibition above about 21%;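 note: UHRF1 SRA domain binding a hemimethylated CpG hairpin DNA probe; 0% = median of test compound wells and 100% = reference inhibitor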
# PLCb3 inh: human PLC-beta3 inhibitors, primary screen, biochemical, fluorescence; 1-phosphatidylinositol 4,5-bisphosphate phosphodiesterase beta-3 (Homo sapiens), Q01970; Purified PLC-beta3, fluorogenic substrate; inhibition, % at 12.2 µM; 0.18% of 370,000 active; AID 720704, 2013; in the data active = inhibition above about 11%;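 note: 0% = median of compound wells on plate and 100% = full blocker control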
# Numbers without * were called inactive; i = inactive. Most compounds without a hit are left out; they make up all but 2.4% or so of the library.
SMILES,PLCg1 inh,LEDGF integ inh,MBD2 inh,UHRF1 binding,PLCb3 inh
Cc1ccc(C2CCC3(CCC(=O)N3CCO)CC2)cc1 (stereo not drawn),-2,3,2,2,2
O=C(Nc1nc2ncccn2c1-c1ccc(F)c(F)c1)C1CC1,i,7,0,-4,i
Cc1cccc(C)c1NC(=O)C1CCCN1S(=O)(=O)c1cccc2cccnc12 (stereo not drawn),3,0,2,3,3
COC(=O)c1ccc(C(=O)O)nc1,3,6,0,22*,-5
CC(=O)c1ccc(S(=O)(=O)Nc2cccc(-n3cnnn3)c2)cc1,3,2,4,40*,-7
COc1ccc(C(=O)OCCN(C)C2CN(Cc3cn(Cc4cccc(F)c4)nn3)S(=O)(=O)C2)cc1OC (stereo not drawn),-3,-2,6,9,-3
C=CCOC(=O)N[C@H](c1ccc2ccccc2c1)[C@H](C)/C=C/CC(=O)OC,-1,-1,1,0,-5
CC(=O)N1CCOc2ccc(S(=O)(=O)NCCc3ccc(Cl)cc3)cc21,6,1,-2,-1,-2
CN(CC(=O)Nc1cccc(F)c1)C(=O)c1cn(-c2ccccc2)nc1-c1ccccc1,-2,-2,4,24*,-5
O=C(O)C1CCN(C(=O)c2cccc3ccccc23)CC1,0,-1,-5,30*,-8
O=c1oc2cc(O)c(Cl)cc2c2ccccc12,i,-10,1,2,i
COc1cc(C=Nn2c(-c3cc(-c4ccccc4)n[nH]3)n[nH]c2=S)ccc1OC(C)=O,4,0,2,-1,-1
COC(=O)[C@]12CCCCC=C1N(Cc1ccccc1)C(=O)[C@H](CC(=O)NCc1cccc3ccccc13)C2,0,0,-1,2,4
COC(=O)C1CN(Cc2ccc(Cl)cc2)CCS(=O)(=O)N1Cc1cn(Cc2ccccc2)nn1 (stereo not drawn),1,2,4,9,0
CCN1CCc2c(sc(NC(=O)c3ccc(S(=O)(=O)N4CCCC4)cc3)c2C(=O)NC)C1,-69,-3,7,8,-103
CC(=O)c1ccc(NC(=O)[C@@]2(CC(=O)O)CC(/C=C/c3ccccc3)=NO2)cc1,0,-2,-2,54*,0
O=C(c1ccc(F)cc1)C1CCN(C(=O)c2ccc(F)cc2)CC1,-1,-4,-5,-1,-6
CC(C)[C@H](N)C(=O)N[C@H](C(=O)N1CCC2CCN(S(=O)(=O)c3ccccc3)CC21)C(C)C (stereo partly drawn),0,-1,-2,-4,-1
COc1ccc(-c2cc(C(=O)Nc3ccc(S(=O)(=O)Nc4onc(C)c4C)cc3)c3ccccc3n2)cc1,-285,60*,3,3,-418
CCOC(=O)C1CCCN(C(=O)c2cc(Cl)ccc2Cl)C1 (stereo not drawn),1,0,10,22*,1
COc1cc(C)nc(N(C)S(=O)(=O)c2ccccc2Cl)n1,4,12,9,28*,3
COc1cc(C(=S)N2CCOCC2)ccc1OC(=O)c1cccc(C)c1,-4,-3,5,24*,-7
CCOC(=O)C1CCCN(C(=O)CN2C(=O)c3ccccc3C2=O)C1 (stereo not drawn),-18,-1,3,1,1
CCN(CCn1cccn1)C(=O)c1cc(COc2ccccc2SC)on1,-2,-2,2,35*,-13
Cc1ccc(Cc2c(-c3ccccc3)nc3ccc(Br)cn23)cc1,-3,1,7,22*,-13
SMILES,PLCg1 inh,LEDGF integ inh,MBD2 inh,UHRF1 binding,PLCb3 inh
C=CCNC(=O)c1ccc(-n2cccc2)cc1,3,2,11,24*,3
CCOc1ccc(NC2=CC(=O)C(=O)c3ccccc32)cc1,-1,23*,-26,-8,-6
CCOc1ccc(-n2c(SCC(=O)Nc3ccc(OCc4ccccc4)cc3)nnc2-c2ccc(Cl)cc2)cc1,-2,0,-7,-1,-2
Cc1ccc(CN2C(=O)N/C(=C\c3ccc(-c4ccc(C(=O)O)cc4C)o3)C2=O)cc1,-12,5,8,14,-26
Cc1ccccc1NC(=O)N(C)[C@H]1C[C@H]2c3[nH]c4c(-c5ccccc5)cccc4c3CCN2C[C@H]1[C@H](C)O,-41,-2,-5,-2,-51
CCN(CC)CCCn1c(=S)[nH]c2ncccc2c1=O,-22,2,11,21*,-28
COC(=O)c1ccc(S(=O)(=O)N2CCC(NC(=O)Cc3ccccc3)CC2)cc1,-1,0,3,12,-2
CC(SC(=S)N1CCCC1)C(=O)O (stereo not drawn),-1,0,3,24*,-1
CCCCNC(=O)C1CCCN1C(=O)Nc1ccc(Cl)cc1 (stereo not drawn),3,3,-2,0,5
Cc1cc(C(=O)N/N=C/c2c(C)[nH]n(-c3ccccc3)c2=O)n[nH]1,-1,-4,-2,-8,-6
COCC(=O)N[C@H]1C[C@@H]2O[C@H](CO)CC[C@@H]2O[C@@H]1CCc1ccc(-c2ccccc2)cc1,2,1,-5,4,4
CC1(C)CC(=O)C2=C(C1)N(CC1CCCO1)C(=O)NC2(C(F)(F)F)C(F)(F)F (stereo not drawn),5,0,11,23*,3
Cc1nn(C)c(C)c1/C=C/C(=O)O,3,4,13,39*,3
CCOc1cccc(-c2nc3cc(C)ccc3o2)c1,3,11,11,26*,10
CCOc1ccc(CCNC(=O)Nc2ccccc2C)cc1OCC,1,-8,-1,21*,-5
COCCNC(=O)CS(=O)Cc1nc(-c2ccc(OC)cc2)oc1C (stereo not drawn),-3,-3,0,1,-1
O=C(c1cccc(Cl)c1)N1CCN(c2ccnc3cc(Cl)ccc23)CC1,-5,3,0,0,-5
CN=C(Nc1ccc(Cl)cc1)c1ccc(C(F)(F)F)cc1,15*,2,-3,2,5
CC1=NN(C(C#N)c2ccccc2O)C(C)(C)C1 (stereo not drawn),1,6,2,30*,-5
COC(=O)[C@]12C[C@H](CC(=O)NCCc3ccccc3OC)C(=O)N(CCC3=CCCCC3)C1=C[C@H](C1CCCC1)O[C@@H]2C,-1,-2,-2,2,-1
CNC(=O)CSc1nnc(-c2ccccc2)n1C,-2,1,-3,31*,0
CC(C)CNC(=O)C1(C)CCCCCN1C(=O)c1cccnc1 (stereo not drawn),2,3,1,3,4
